# The whole screen tested about 310,000 compounds, of which about 18,000 (5.8%) were called active. Roughly 22% stayed inconclusive and do not appear here. Calls follow the shape of the dose curve; as a rule, active = well fitted inhibition curve with a large enough effect; inconclusive = small, poorly fitted or top-dose-only effect, or another doubt; inactive = no such curve, though single readings can be large or run the other way. This excerpt belongs to a sample that is enriched for actives.
# Assay: Primary qHTS for delayed death inhibitors of the malarial parasite plastid, 48 hour incubation
# Details: P. falciparum luciferase growth in erythrocytes; series mostly up to 28.7 µM; activity change, negative = inhibition: at the top concentration
# Procedure, shortened: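 Firefly luciferase activity from engineered P. falciparum reports growth; inhibitors lower the luminescent signal. Cultures contained 2% hematocrit erythrocytes at 0.1% final parasitemia.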
# % is scaled to controls: 0 for no effect and ±100 for the full control effect; potency is read from the fitted curve at half-maximal effect.
SMILES,"activity change, negative = inhibition",Potency
O=C(COC(=O)c1cnccn1)Nc1ccc(Cl)cc1C(F)(F)F,13.7% (inactive),
CCOc1ccc(N(CC(=O)NCc2ccc(OC)cc2)S(=O)(=O)c2c(C)noc2C)cc1,-15.5% (inactive),
Cc1cc(C)c(-c2csc(NC(=O)CCCc3nc4ccccc4c(=O)[nH]3)n2)c(C)c1,,0.131 µM (active)
Cc1ccc(C)c(OCc2cc(C(=O)N3CCN(c4cnccn4)CC3)no2)c1,-12.7% (inactive),
Cc1ccc(C(=O)Nc2ccc(C)c(S(=O)(=O)N(C)C)c2)s1,241% (inactive),
O=C(Nc1sc2c(c1C(=O)O)CCC2)c1ccccc1F,50.4% (inactive),
CC(C)C(=O)NCC(c1cccs1)S(=O)(=O)c1ccc(F)cc1 (stereo not given),4.58% (inactive),
CC(=O)c1cc(CN2CCC(n3nccc3NC(=O)c3ccccc3Cl)CC2)cs1,-13.4% (inactive),
COc1ccc(C(=O)/C=C/c2cccnc2)c(OC)c1,,11.7 µM (active)
CCOC(=O)N1CCC(NC(=O)CCc2ccccc2)CC1,-17.2% (inactive),
Cc1ccc(N(CC(=O)Nc2cccc(N(C)S(C)(=O)=O)c2)S(C)(=O)=O)cc1,8.82% (inactive),
COc1ccc(CNCCCO)cc1OC,3.57% (inactive),
Cc1[nH]c(C)c(S(=O)(=O)N2CCC(C)CC2)c1C(=O)N1CCCC1,5.99% (inactive),
N#CC1=C(SCc2ccccc2)NC(=O)C(C#N)C12CCCC2 (stereo not given),5.15% (inactive),
CCN(CC(=O)Nc1c(F)cccc1F)C(=O)c1ccc(S(=O)(=O)N2CCCCC2)cc1,-2.96% (inactive),
Cn1c(Nc2ccccc2)cc(=O)n(C)c1=O,-11.8% (inactive),
NC(=O)C1CCN(C(=O)COc2ccc3c4c(c(=O)oc3c2)CCC4)CC1,-3.55% (inactive),
O=C(N/C(=C\c1ccc([N+](=O)[O-])cc1)C(=O)N1CCCCC1)c1ccco1,2.5% (inactive),
CCN(CC(=O)Nc1ccc(NC(C)=O)cc1)C(=O)C1CC(=O)N(Cc2ccc(C)cc2)C1 (stereo not given),3.06% (inactive),
CCC(C)(C)NC(=O)CN(C(=O)CCC(=O)Nc1nccs1)c1ccc2c(c1)OCO2,-19.2% (inactive),
CCOC(=O)N1CCN(C(c2cccnc2)c2ccc3cccnc3c2O)CC1 (stereo not given),,11.7 µM (active)
Cc1c(Cl)cccc1NC(=S)NCc1ccc2c(c1)OCO2,-12.2% (inactive),

SMILES,"activity change, negative = inhibition",Potency
S=C(NCCc1ccccc1)N1CCn2cccc2C1c1ccncc1 (stereo not given),,10.4 µM (active)
N#C[C@]1(S(=O)(=O)c2ccccc2)C[C@@H]2ON=C(c3cccc(Br)c3)[C@@H]2C1,-5.53% (inactive),
CCc1noc(C)c1C(=O)N1CCCSC1=Nc1ccccc1OC,-6.15% (inactive),
COc1cccc(C(C(=O)NC2CCCC2)N(C(=O)c2ccco2)c2cccc(C(C)=O)c2)c1OC (stereo not given),,1.85 µM (active)
Cc1ccc(N2C(=O)C(Cc3ccccc3)NC2=S)cc1 (stereo not given),-18.5% (inactive),
COc1ccc(OCC(=O)Nc2cc(C)c(Cl)cc2OC)c([N+](=O)[O-])c1,36% (inactive),
Cc1ccc(N(CC(=O)Nc2cc(C)cc(C)c2)S(=O)(=O)c2cccc3nonc23)cc1,-5.21% (inactive),
Cn1nc(C(F)(F)F)c(-c2ccc(F)cc2)c1NC(=O)CSCC(=O)O,-29.7% (inactive),
Oc1c(CN2CCN(c3ccc(F)cc3)CC2)cc(Cl)c2cccnc12,,1.85 µM (active)
O=C1CC(c2ccccc2)C(=O)N1c1cccc(O)c1 (stereo not given),7.92% (inactive),
Cc1ccc(S(=O)(=O)N(CC(O)CN2CCCCC2)c2cccc([N+](=O)[O-])c2)cc1 (stereo not given),3.97% (inactive),
COc1cc(C(=O)N2CCN(C/C=C/c3ccccc3)CC2)cc(OC)c1C,,10.4 µM (active)
Cc1ccc(NC(=O)[C@H](Cc2ccccc2)NC(=O)C2CCNCC2)cc1,17.4% (inactive),
CCS(=O)(=O)Nc1cccc(-c2cc(-c3ccccc3)c3cc(C)ccc3n2)c1,-16.1% (inactive),
Cc1ccc(N2CCN(c3ccc([N+](=O)[O-])cn3)CC2)c(C)c1,-8.92% [at 0.00184 µM] (inactive),
Cc1sc2ncn(CC(=O)NCCCC(=O)N(C)Cc3ccccc3)c(=O)c2c1C,15.5% (inactive),
COc1ccc(C2Nc3ccccc3C(=O)N2c2ccc(Cl)cc2)cc1Cn1cc([N+](=O)[O-])cn1 (stereo not given),4.94% (inactive),
O=C(Cn1cnc2ccccc21)Nc1ccccc1-c1ccccc1,10.1% (inactive),
CCn1cc(C(=O)N2CC(C)CC(C)C2)c(=O)c2cc(S(=O)(=O)N3CCCC3)ccc21 (stereo not given),3.58% (inactive),
CC1CCCN(C(=O)CN2C(=O)c3ccccc3S2(=O)=O)C1 (stereo not given),270% (inactive),
O=C(Nc1ccc(-c2csc(Nc3cccc(C(F)(F)F)c3)n2)cc1)c1cccc(C(F)(F)F)c1,,9.28 µM (active)
Cc1ccc(C(c2nnnn2C(C)(C)C)N2CCc3ccccc3C2)cc1 (stereo not given),3.97% (inactive),

SMILES,"activity change, negative = inhibition",Potency
COc1ccc(CCn2c(=N)c(C(=O)NCc3ccco3)cc3c(=O)n4cccc(C)c4nc32)cc1,,0.465 µM (active)
Cc1ccc(-n2ncc3c2CC(C)(C)CC3NC(=O)CCc2cnn(C)c2)cc1 (stereo not given),-10.4% (inactive),
COCCNC(=O)COc1ccc(C)c(C)c1,39.1% (inactive),
CC(C)NC(=S)NN=C1CCCCCCCCCCC1,,11.7 µM (active)
CC1(C(=O)OCC(=O)Nc2ncc(Cl)cc2Cl)CC1(Cl)Cl (stereo not given),1.62% (inactive),
O=C(NC1CCCC1)C1CCN(C(=O)Nc2cccc(Cl)c2)CC1,-17.9% (inactive),
COCCNC(=O)c1ccc(N2CCC3(CC2)OCCO3)c([N+](=O)[O-])c1,14.9% (inactive),
CCOC(=O)N1CCN(C(=O)c2cn(C)c3ccc(S(=O)(=O)N(CC)CC)cc3c2=O)CC1,7.13% (inactive),
COc1ccccc1N1CCN(S(=O)(=O)c2ccc(Cl)cc2)CC1,1.21% [at 0.00184 µM] (inactive),
CN=C1S/C(=C\c2c(OC)cc(OC)cc2OC)C(=O)N1C,4.88% (inactive),
O=C(Nc1nnc(-c2ccc(F)cc2)s1)c1c(F)cccc1Cl,10.8% (inactive),
Cc1ccc(-c2nc(-c3ccncc3)no2)c(C)c1,18% (inactive),
NS(=O)(=O)c1ccc(CCNC(=O)CNC(=O)Cc2ccccc2)cc1,23.1% (inactive),
C/C=N/N(c1ccccc1)c1ccccc1,,10.4 µM (active)
O=C(Cc1ccc(Br)cc1)NCCN1CCOCC1,5.97% [at 0.00184 µM] (inactive),
COc1cccc(NS(=O)(=O)c2ccc(-c3coc(C)n3)cc2)c1,43% (inactive),
COc1ccccc1NC(=O)CSc1nc2sc3c(c2c(=O)n1-c1ccccc1)CCN(C)C3,,1.65 µM (active)
COc1ccc(CC2(CO)CCN(Cc3cnn(C)c3)CC2)cc1,2.96% (inactive),
Cc1ccc(CNC(=O)[C@@H](NC(=O)Cc2ccccc2)C(C)C)cc1,-1.72% (inactive),
CC(=O)c1ccc(S(=O)(=O)NCc2nnnn2-c2ccccc2)cc1,4.77% (inactive),
CCC(=O)NC(=S)Nc1ccc(NC(=O)c2ccco2)c(Cl)c1,10.8% (inactive),

# — PubChem BioAssay AID504832 (National Center for Advancing Translational Sciences (NCATS), 2011)
